# Assay results published in the supplement of paper PMC6555819.
# Legend:
# Test in all cases: PBM binding z-score (relative to random genomic background probes); higher = stronger binding; sequences stand for … in GC…GCGATTGACAGCGTAGAATGAAGG
# [1] = test system: RARb homodimer (NR concentration 270 nM)
# Summary of the method: (§1)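 Regression normalization was applied to scanned fluorescence from custom Agilent 4×180K protein-binding microarrays. Before scanning, arrays were incubated 1 h with ligand-free nuclear receptor dimers, and binding was detected with antibodies against each partner (one per run). Binding z-scores use the random background probes as reference.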
# [2] = test system: RARg:RXRa (NR concentration 270 nM, RXRa partner concentration 90 nM)
# Summary of the method: as §1
# [3] = test system: RARg homodimer (NR concentration 270 nM)
# Summary of the method: as §1
# [4] = test system: RXRa DBDmut IVT, anti-RXR (DBD mutation: RXRa K156A/R161A, NR concentration 90 nM)
# Summary of the method: as §1
# [5] = test system: RXRa homodimer (NR concentration 180 nM)
# Summary of the method: as §1
# [6] = test system: THRa:RXRa (NR concentration 90 nM, RXRa partner concentration 90 nM)
# Summary of the method: as §1
# [7] = test system: THRa homodimer (NR concentration 90 nM)
# Summary of the method: as §1
# [8] = test system: VDR homodimer (NR concentration 270 nM)
# Summary of the method: as §1
sequence,measurement,setting,value
ACTAGCAGGCCAAGTTGGGGTCACTCAAACAAAG,PBM binding z-score,[1],3.81
same,PBM binding z-score,[2],4.97
same,PBM binding z-score,[3],3.25
same,PBM binding z-score,[4],0.825
same,PBM binding z-score,[5],5.2
same,PBM binding z-score,[6],4.16
same,PBM binding z-score,[7],2.89
same,PBM binding z-score,[8],3.34
ATTCAAAGTTCAGGACGAGGTAACGTAAAGCACG,PBM binding z-score,[1],3.31
same,PBM binding z-score,[2],4.56
same,PBM binding z-score,[3],4.73
same,PBM binding z-score,[4],2.99
same,PBM binding z-score,[5],3.08
same,PBM binding z-score,[6],3.82
same,PBM binding z-score,[7],2.01
same,PBM binding z-score,[8],2.3
CTGGAAAGGTCGTGCTCAGGTGAGTATACCAAAC,PBM binding z-score,[1],2.76
same,PBM binding z-score,[2],5.06
same,PBM binding z-score,[3],3.97
same,PBM binding z-score,[4],1.91
same,PBM binding z-score,[5],4.95
same,PBM binding z-score,[6],4.09
same,PBM binding z-score,[7],0.923
same,PBM binding z-score,[8],0.759
TCGAGTAGGATACCAATGGGGCATTCAGCTTTCT,PBM binding z-score,[1],-0.451
same,PBM binding z-score,[2],-0.58
same,PBM binding z-score,[3],-0.482
same,PBM binding z-score,[4],0.0326
same,PBM binding z-score,[5],-0.263
same,PBM binding z-score,[6],-1.38
same,PBM binding z-score,[7],-1.03
same,PBM binding z-score,[8],-1.09
GCTGCTAGGTCAACTGATGGTCAGCCAAAGCTCG,PBM binding z-score,[1],3.68
same,PBM binding z-score,[2],5.01
same,PBM binding z-score,[3],5.1
same,PBM binding z-score,[4],1.7
same,PBM binding z-score,[5],2.89
same,PBM binding z-score,[6],2.86
same,PBM binding z-score,[7],0.852
same,PBM binding z-score,[8],-0.263
AGACCGAGGGCAATGAGTTGATAGCACGGGTGGC,PBM binding z-score,[1],0.894
same,PBM binding z-score,[2],0.934
same,PBM binding z-score,[3],1.36
same,PBM binding z-score,[4],1.31
same,PBM binding z-score,[5],0.545
same,PBM binding z-score,[6],0.481
same,PBM binding z-score,[7],-0.368
same,PBM binding z-score,[8],3.16
TCTATCAGTTGAAGGGCAACCGACGAGTCCGTTT,PBM binding z-score,[1],1.44
same,PBM binding z-score,[2],0.695
same,PBM binding z-score,[3],0.748
same,PBM binding z-score,[4],1.11
same,PBM binding z-score,[5],0.849
same,PBM binding z-score,[6],0.16
same,PBM binding z-score,[7],0.0373
same,PBM binding z-score,[8],1.44
CGTCCAATGTCAGAGAGGTCAGTGAATGCCGAGT,PBM binding z-score,[1],4.14
same,PBM binding z-score,[2],3.35
same,PBM binding z-score,[3],3.8
same,PBM binding z-score,[4],1.27
same,PBM binding z-score,[5],2.57
same,PBM binding z-score,[6],2.75
same,PBM binding z-score,[7],1.37
same,PBM binding z-score,[8],2.91
TCTAGTTGGTCATAGGTCACACACTCGAAATGCG,PBM binding z-score,[1],3.67
same,PBM binding z-score,[2],4.2
same,PBM binding z-score,[3],3.58
same,PBM binding z-score,[4],1.63
same,PBM binding z-score,[5],4.58
same,PBM binding z-score,[6],2.68
same,PBM binding z-score,[7],1.47
same,PBM binding z-score,[8],1.63
GCTAGCAGGCCATGTGGGTCACTCAATGACGGGC,PBM binding z-score,[1],1.65
same,PBM binding z-score,[2],0.945
same,PBM binding z-score,[3],1.05
same,PBM binding z-score,[4],-0.752
same,PBM binding z-score,[5],0.909
same,PBM binding z-score,[6],0.759
same,PBM binding z-score,[7],-0.59
same,PBM binding z-score,[8],0.0438
GCTTACGGGTCAAAGGTTATATCATGAATAGAAT,PBM binding z-score,[1],3.32
same,PBM binding z-score,[2],6.74
same,PBM binding z-score,[3],4.71
same,PBM binding z-score,[4],2.66
same,PBM binding z-score,[5],9.55
same,PBM binding z-score,[6],4.12
same,PBM binding z-score,[7],0.113
same,PBM binding z-score,[8],2.09
TCATATAGGTAATTCAGGTGAAAGTCGGCATCTA,PBM binding z-score,[1],0.654
same,PBM binding z-score,[2],0.323
same,PBM binding z-score,[3],0.241
same,PBM binding z-score,[4],1.73
same,PBM binding z-score,[5],0.923
same,PBM binding z-score,[6],2.52
same,PBM binding z-score,[7],1.8
same,PBM binding z-score,[8],0.399
TAGCCTAGGTCAGATCGGGCCATTATACGCTATA,PBM binding z-score,[1],2.15
same,PBM binding z-score,[2],2.48
same,PBM binding z-score,[3],3.68
same,PBM binding z-score,[4],-0.0922
same,PBM binding z-score,[5],1.36
same,PBM binding z-score,[6],4.25
same,PBM binding z-score,[7],0.543
same,PBM binding z-score,[8],-0.154
TCTGGGAGGACACGAAGGTCAGAGCTTTCCAGAG,PBM binding z-score,[1],3.49
same,PBM binding z-score,[2],3.51
same,PBM binding z-score,[3],4.11
same,PBM binding z-score,[4],0.416
same,PBM binding z-score,[5],2.01
same,PBM binding z-score,[6],2.9
same,PBM binding z-score,[7],1.18
same,PBM binding z-score,[8],1.35
TCTTGTAGCTCAATAGAGGTTAAGAAAGTGCGCT,PBM binding z-score,[1],0.952
same,PBM binding z-score,[2],0.354
same,PBM binding z-score,[3],0.113
same,PBM binding z-score,[4],0.261
same,PBM binding z-score,[5],0.994
same,PBM binding z-score,[6],1.27
same,PBM binding z-score,[7],-0.704
same,PBM binding z-score,[8],-0.137
CAAACTAGGTCACCGGAAGGTCAAAGGCCGCATG,PBM binding z-score,[1],5.41
same,PBM binding z-score,[2],8.42
same,PBM binding z-score,[3],7.47
same,PBM binding z-score,[4],1.23
same,PBM binding z-score,[5],6.36
same,PBM binding z-score,[6],4.56
same,PBM binding z-score,[7],2.79
same,PBM binding z-score,[8],2.8
CCGACTGGGGCATAAGGTTACGATAAGCCAGCCC,PBM binding z-score,[1],1.67
same,PBM binding z-score,[2],1.92
same,PBM binding z-score,[3],1.18
same,PBM binding z-score,[4],-0.47
same,PBM binding z-score,[5],1.45
same,PBM binding z-score,[6],1.98
same,PBM binding z-score,[7],0.985
same,PBM binding z-score,[8],-0.0834
